Molecular target: SUN1
Experiment: pooled miR-30 sensor sort-seq; sequence = guide strand
Details: shRNA
Also: reference of the scale not given here.

Sequence | sensor-assay potency score (higher = more potent)
TTGTTTGTGCTTCTGCGCTGTT | -0.561
TTGGAAAGCTGTGTCGTCGGGT | 0.562
TTTGTTGTTCTGGCCGCTCGGT | -0.815
TTTGTTTGTGCTTCTGCGCTGT | 0.665
TCGAGTCACAGCATCCTGCAGG | -0.812
TTTTCTAATCCATAGACGGCGA | -0.893
TTTTGGTTTCGTAAGTTTCAGA | -0.848
TTCAGGGAGACAGCGCTGCTGG | -1.01
TAGAATAAACTCTCGACACGGG | -0.0133
TTCTTCAGGGAGACAGCGCTGC | -0.739
TTGTTGTTCTGGCCGCTCGGTT | -1.37

Molecular target: SURF1
Experiment: as above
Details: shRNA

Sequence | sensor-assay potency score (higher = more potent)
TTTCTTAAACCACAGGTAGGAT | -0.803
TTGAAATACTGCATTATCCAGG | -0.184
TAGGAATTTCTTAAACCACAGG | -0.992
TTCAGGATTCACTTTCTTCCTG | -0.13
TTGTGGCAGATGCTTCTGCTGC | -1.64
TTCCTCAGAGTAACTCTGGTTT | -0.24
TTCCAGGTCTCGATAATGCCAG | -0.863

Source: the OligoGym collection
